The list is not random: actives were taken first. Their share in the collection is about 8.7%.
HP1b binding inh = inhibitors of HP1-beta chromodomain binding to methylated histone tails; Potency, µM (highest dose often 114 µM), for the others: top-dose activity change, negative = inhibition, usual class: inhibitors; P83916; 390,000 tested, 0.56% active; AID 540317; AlphaScreen HP1-beta / biotin-H3K9me3 peptide binding; further: nearly all actives have a fitted effect of over 70% in size
Target sequence (P83916 whole entry, looked up): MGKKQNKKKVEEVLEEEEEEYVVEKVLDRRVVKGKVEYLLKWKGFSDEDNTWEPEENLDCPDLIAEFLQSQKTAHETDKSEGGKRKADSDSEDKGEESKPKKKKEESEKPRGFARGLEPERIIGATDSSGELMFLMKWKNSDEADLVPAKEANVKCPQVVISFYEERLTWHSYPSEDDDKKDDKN
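AlphaScreen: HP1-beta (50 nM) preformed 30 min with biotin-H3(1-18)K9me3 peptide (50 nM) in PBS pH 7.4, 0.01% Tween-20. Compound added for 30 min at RT, then streptavidin donor/nickel chelate acceptor beads (10 ug/mL) for 30 min.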
JMJD2A Tudor = JMJD2A Tudor domain (human) inhibition | O75164 | AlphaScreen JMJD2A-Tudor / H3K4me3 peptide binding | Potency, µM (titrated, usually from 114 µM), inactives show top-dose activity change, negative = inhibition, most hits filed as inhibitors | 390,000 tested, 4.4% active | AID 504339; further: on the % scale 0 is the no-effect control and ±100 the full control effect; nearly all actives have a fitted effect of over 50% in size
ALOX12 inh = blocks human arachidonate 12S-lipoxygenase. P18054. purified 12hLO, xylenol orange hydroperoxide absorbance. Potency, µM (series often up to 108 µM), for inactives: at the highest dose activity change, negative = inhibition, actives largely listed as inhibitors. 580,000 tested, 1.1% active. AID 1671190; further: on the % scale 0 is the no-effect control and ±100 the full control effect
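Hydroperoxide product was detected by ferrous iron/xylenol orange as the 573 to 405 nm absorbance ratio. Arachidonic acid at 40 uM (final) was turned over for 30 min at room temperature by 150 nM human 12hLO, pH 7.0 Hepes buffer, after 15 min compound preincubation.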
G9a inh = inhibitors of human histone lysine methyltransferase G9a. AID 504332. Potency, µM (series often up to 102 µM), inactives show at the highest dose activity, negative = inhibition, usual class: inhibitors. G9a H3K9 monomethylation, AlphaScreen, 2 h. 350,000 tested, 8.8% active; further: on the % scale 0 is the no-effect control and ±100 the full control effect; nearly all actives have a fitted effect of over 75% in size
Target sequence (Q96KQ7 913-1193 limits assumed): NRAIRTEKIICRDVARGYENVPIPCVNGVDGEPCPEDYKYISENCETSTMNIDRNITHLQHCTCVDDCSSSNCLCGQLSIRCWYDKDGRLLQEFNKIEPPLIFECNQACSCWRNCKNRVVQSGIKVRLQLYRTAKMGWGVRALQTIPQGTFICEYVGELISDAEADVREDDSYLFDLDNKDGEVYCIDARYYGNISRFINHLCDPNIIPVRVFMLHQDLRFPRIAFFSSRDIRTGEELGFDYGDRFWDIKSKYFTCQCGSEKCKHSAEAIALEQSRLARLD
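Step 1: enzyme (final 20 nM) with compound, 15 min RT. Step 2: substrate peptide 500 nM and SAM 20 uM, 2 h RT. Step 3: anti-H3K9me1 antibody and AlphaScreen beads, 10 min, then plate read.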
Sfp PPTase inh = inhibitors of Bacillus subtilis Sfp phosphopantetheinyl transferase. Q9F4F7. Biochemical Sfp PPTase activity, qHTS. Potency, µM, for the others: largest response in the series, negative = inhibition, usual class: inhibitors. 310,000 tested, 3.5% active. AID 1490;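 further: the enzyme is Sfp with the accession as filed and its product quenches rhodamine fluorescence; 0% = enzyme reaction without inhibitor and -100% = no enzyme wells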
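Fluorescence-quenching assay with 15 nM Sfp, 5 uM rhodamine-CoA and 12.5 uM BHQ-2-labelled ybbR peptide in pH 7.6 Hepes/MgCl2 buffer. Enzyme was pre-incubated with compound for 15 min at room temperature. Rate was taken from the 30-min fluorescence change (525/598 nm).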
BAZ2B inh = BAZ2B (human) inhibition; AlphaScreen BAZ2B-H3K14Ac peptide displacement; Potency, µM (highest dose often 114 µM), for inactives: at the highest dose activity change, negative = inhibition, actives largely listed as inhibitors; 360,000 tested, 4.4% active; AID 504333; further: on the % scale 0 is the no-effect control and ±100 the full control effect; nearly all actives have a fitted effect of over 60% in size
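Compounds, titrated to a top concentration of 110 uM, were incubated 30 min at room temperature with preformed BAZ2B/acetyl-K14 H3 peptide complex (50 nM each). Proximity signal was measured by AlphaScreen after 20 min with beads.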
Numbers without * were called inactive; ? = inconclusive; · = not tested or not shown; ! = a repeat was not active; [ ] = another dose, or the depositor's remark. The call rests on the fitted dose curve; in most records, active means well fitted curve in the direction sought with a large enough effect; inconclusive means small, poorly fitted or top-dose-only effect, or another doubt; inactive means no such curve, though single readings can be large; an effect the other way counts as inactive or inconclusive. Potency means the concentration at half of the fitted maximal effect.

SMILES	HP1b binding inh	JMJD2A Tudor	ALOX12 inh	G9a inh	Sfp PPTase inh	BAZ2B inh
CCCCn1c(=O)[nH]c(=O)c2c1ncn2CCC(C)C	·	·	-1.5%	·	·	·
Cc1sc2nc(SCC(=O)Nc3ccccc3F)[nH]c(=O)c2c1C	14.6%	-0.7%	7.0%	?	-20.4%	-17.4%
O=C1CCC[C@@H]2C[C@@]3(C[C@@H]4CCN1[C@H]24)Nc1cc(Cl)ccc1NC3=NC1CCCCC1	20.2%	-28.5%	-1.0%	·	·	·
O=C(c1cc(-c2cccs2)nc2ccccc12)N1CCOCC1	·	·	-2.4%	·	·	·
CC(=O)NC(CC(=O)OCC(=O)c1c(N)n(C)c(=O)n(C)c1=O)c1ccccc1 (centres undefined)	-11.8%	12.6µM*	-13.1%	-11.5%	21.4%	-17.6%
CN(C)C(C(=O)N1CCN(c2ncccc2C#N)CC1)c1cccc(F)c1 (centres undefined)	·	·	35.4%	·	·	·
CCC1=C(C(=O)OC)C(c2ccccc2OC)N2C(CC(=O)NCC3CCCO3)=CSC2=N1 (centres undefined)	·	·	46.7%	·	·	·
COc1ccc(N2CCn3c2nc2c3c(=O)n(CCc3ccccc3)c(=O)n2C)cc1	·	·	·	6.8%	5.6%	-1.2%
Cc1cc(C)cc(NC(=O)c2cccc(C(=O)Nc3cc(C)cc(C)c3)n2)c1	22.4%	4.47µM*	215.1%	?	56.2µM*	?
O=c1oc2ccccc2cc1-c1nc(-c2ccccc2Cl)no1	·	·	6.7%	·	·	·
O=C(Nc1ccc(Cl)cc1)N1CCN(CCc2ccncc2)CC1	·	·	6.6%	·	·	·
CN(C)C(=S)c1ccc(N(C)C)cc1	?	-21.8%	?	7.94µM*	15.8µM*	?
CS(=O)(=O)N1CCCN(C(=O)C2(c3ccccc3)CC2)c2ccccc21	·	·	15.0%	·	·	·
Cc1cc2n(n1)C(c1ccccc1)CC(c1ccc(Br)cc1)=N2 (centres undefined)	91.4%	22.9%	·	39.8µM*	-2.4%	24.1%
CCCn1c(SC2C(=O)CC(C)(C)CC2=O)nc2c1c(=O)n(C)c(=O)n2C	73.2%	-4.7%	?	56.2µM*	-13.2%	?
CCCOc1ccccc1NC(=O)/C=C/C(N)=O	15.4%	-5.1%	-19.1%	35.5µM*	-24.6%	8.8%
CCOc1ccccc1N1CCN(Cc2ccc(Br)s2)CC1	?	3.16µM*	?	?	?	?
COc1ccc(OC)c(NC(=O)c2cn(C)c(=O)c3cc(OC)c(OC)cc23)c1	8.3%	-16.1%	-3.6%	39.8µM*	20.8%	-35.6%
O=C(Cn1nc(N2CCN(c3ccccc3)CC2)ccc1=O)Nc1ccccc1	·	·	9.5%	·	·	·
CCCCCn1nc(C(=O)Nc2nc(-c3ccccn3)cs2)c2ccccc2c1=O	·	·	27.5%	·	·	·
CC(C)(C)NC(=O)C(c1ccncc1)N(Cc1cccs1)C(=O)Cn1nnc(-c2ccc(F)cc2)n1 (centres undefined)	43.1%	-22.6%	0.0%	3.8%[59 µM]	3.3%	2.9%
CCOCCCn1c(=NC(=O)c2cccnc2)c(C(=O)OCC)cc2c(=O)n3ccccc3nc21	10.0%	50.1µM*!	?	1.9%[59 µM]	16.0%	-27.5%
COc1ccc(OC)c(S(=O)(=O)N2CCc3nn(CC4CC4)c(=O)n3CC2)c1	·	·	14.9%	·	·	·
CC1CCN(CCCCOc2ccccc2[N+](=O)[O-])CC1	?	4.47µM*	?	?	-31.2%	?
CC(C)C[C@@H](C(=O)NC1CCN(Cc2ccccc2)CC1)N1C(=O)N2CCc3c([nH]c4ccccc34)[C@@]2(C)C1=O	?	39.8µM*	?	?	10.0%	?
SMILES	HP1b binding inh	JMJD2A Tudor	ALOX12 inh	G9a inh	Sfp PPTase inh	BAZ2B inh
CCn1c(C)cc(/C=C2/SC(=O)N(C(C)C(=O)OC)C2=O)c1C (centres undefined)	-8.0%	?	?	?	-6.8%	?
COc1cccc(CN2CCC3(Cc4ccccc4NC3=O)C2)c1 (centres undefined)	·	·	39.8µM*	·	·	·
O=C(Cn1cc(C(F)(F)F)cc(Cl)c1=O)Nc1cc(Cl)ccc1F	·	·	-2.2%	·	·	·
Cc1ccc(N2C(=O)C3Sc4[nH]c(=O)sc4C(c4ccccc4)C3C2=O)cc1 (centres undefined)	6.0%	-34.1%	?	51.3%[0.501 µM]	-3.7%	50.1µM*
C=CCn1c(SCC(=O)c2c(N)n(C)c(=O)n(C)c2=O)nc2sc(C)c(C)c2c1=O	46.6%	-9.1%	-2.8%	-10.4%	4.8%	-29.4%
COC(=O)c1cnc(NNS(=O)(=O)c2ccc(Cl)cc2)nc1C(F)(F)F	-13.9%	-6.4%	?	35.5µM*	-2.1%	-4.8%
COc1ccc(NC(=O)CSc2nnc(-c3ccco3)c(-c3ccco3)n2)cc1OC	?	?	-1.2%	7.08µM*	35.5µM*	-9.4%
Cc1ccc(-c2nc3cccnc3s2)cc1NC(=O)c1ccccc1Cl	·	·	-14.6%	·	·	·
CC12CN3CC(C)(CN(C1)C31C3CC4CC(C3)CC1C4)C2=O (centres undefined)	·	·	2.3%	·	·	·
COc1ccc(Cn2nnnc2CN(Cc2cc3cc(C)ccc3[nH]c2=O)C2CCCC2)cc1	8.6%	-23.8%	-15.7%	?	20µM*	7.9%
Cn1c(SCc2ccccc2Cl)nnc1-c1cnccn1	16.4%	-19.8%	0.7%	-23.0%[12.7 µM]	12.6%	-1.9%
COc1ccc(S(=O)(=O)CCC(=O)N2CCN(c3ccc(C(C)=O)cc3)CC2)cc1	46.4%	-12.2%	-1.3%	31.6µM*	13.6%	-38.8%
CC(C)CCN1CCNC(=O)C1CC(=O)N(Cc1nccs1)C1CC1 (centres undefined)	·	·	3.2%	·	·	·
Cc1nc(-c2ccccc2)cn(O)c1=O	6.3%	28.2µM*	?	?	-26.4%	79.4µM*
S=C(NCc1ccco1)NCc1ccco1	35.5µM*	56.2µM*	31.6µM*	·	·	·
CCOc1ccc(-n2c(C)cc(/C=N/N(C)C)c2C)cc1	-17.8%	44.7µM*	?	44.7µM*	10.7%	?
COc1ccc(NC(=O)Cc2c[nH]c3ncc(-c4cnn(C)c4)cc23)cn1	·	·	-2.9%[176 µM]	·	·	·
COc1ccc(CCNC(=O)CSc2ccc(-c3ccccn3)nn2)cc1OC	·	·	3.3%	·	·	·
CCc1noc(C)c1C(=O)Nc1nc(-c2ccc(OC)c(OC)c2)cs1	-16.5%	-33.1%	?	?	·	0.1%
C[C@H]1[C@@H]2[C@@H](O)C([C@H](C)C(=O)NC3CCCC3)CC[C@@]2(C)CC[C@@H]1NC(=O)c1ccncc1 (some centres undefined)	·	·	-13.0%	·	·	·
Cc1cc(C(=O)N/N=C\c2cc(C(C)(C)C)c(O)c(C(C)(C)C)c2)n[nH]1	-17.4%	?	5.0%	39.8µM*	-5.6%	-11.4%
COc1cccc(-c2ccc3nnc(SCC(=O)N4CCCc5ccccc54)n3n2)c1	·	·	2.3%	·	·	·
O=C(Nc1ccc(Cl)cc1)c1ccc2ncsc2c1	44.6%	3.3%	·	44.7µM*	?	1.9%
COC(=O)CNC(=O)C1Nc2ccccc2C2C=CCC12 (centres undefined)	-14.2%	56.2µM*	-17.4%	·	·	·
CN1C(=S)SC(C)(C)C1N(O)C=C1C=CC(=O)C=C1 (centres undefined)	·	·	-1.0%	·	·	·
